# Measurements as given in PubChem BioAssay (EPA / NIEHS).
# Several values for one entry are separate records, joined by “and”; a condition that tells them apart may be missing. Equal entries are not always repeated. Results filed as inconclusive are left out. Some structures have more than one record in an assay (separate samples or runs), and their calls can disagree. Activity calls are given as the source filed them. The calls were made as follows, unless noted: active = hit-call score of the fitted dose curve at least 0.9, where 1 is the maximum; inconclusive = response in the unintended direction; inactive = score below 0.9.
# How the values were obtained:
# [1] = BSK_3C_Proliferation: Cell Proliferation Assessment in the BioMAP Diversity Plus: 3C Assay (AID 2283006; active = hit-call score of the fitted dose curve at least 0.9, where 1 is the maximum; inactive = score below 0.9;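 as to AC50: potency may reflect either rise or fall in cell number versus DMSO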); conditions: primary human endothelial cells (HUVEC)
# Summary of the method: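 Subconfluent HUVEC (3C system) cultured with chemical; relative cell number read at 48 h by sulforhodamine B total-protein staining (0.1% SRB after 10% TCA fixation, 560 nm). Bidirectional fit relative to DMSO.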
# [2] = biological target: Peroxisome proliferator-activated receptor gamma (Homo sapiens) (UniProt P37231); test: ATG_PPARg_TRANS: Attagene TRANS-FACTORIAL HepG2 Assay for human Peroxisome Proliferator-activated Receptor-gamma (PPARg) (AID 2283007)
# Sequence of Peroxisome proliferator-activated receptor gamma (Homo sapiens) (P37231 whole entry, looked up): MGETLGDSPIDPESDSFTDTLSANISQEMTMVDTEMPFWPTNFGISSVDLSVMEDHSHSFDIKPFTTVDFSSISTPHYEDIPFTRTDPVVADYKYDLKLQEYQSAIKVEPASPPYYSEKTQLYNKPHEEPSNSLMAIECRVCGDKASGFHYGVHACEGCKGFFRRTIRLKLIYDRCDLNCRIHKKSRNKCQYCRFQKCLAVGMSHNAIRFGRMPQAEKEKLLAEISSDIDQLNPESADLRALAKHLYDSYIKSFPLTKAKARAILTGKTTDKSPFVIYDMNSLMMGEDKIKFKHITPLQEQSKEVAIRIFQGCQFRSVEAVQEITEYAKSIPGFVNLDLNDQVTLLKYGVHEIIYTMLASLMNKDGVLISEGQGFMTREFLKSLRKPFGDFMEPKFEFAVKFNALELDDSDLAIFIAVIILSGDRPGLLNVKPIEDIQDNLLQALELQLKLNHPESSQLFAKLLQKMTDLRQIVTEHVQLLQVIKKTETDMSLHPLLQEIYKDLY
# Summary of the method: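 Human hepatoma HepG2, transient MRTU transfection, 24 h treatment. mRNA reporter signal by RT-PCR plus capillary electrophoresis, fluorescence detection; fitted for increase over DMSO negative control.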
# [3] = biological target: Nuclear receptor subfamily 1 group I member 2 (Homo sapiens) (UniProt O75469); test: ATG_PXR_TRANS: Attagene TRANS-FACTORIAL HepG2 Assay for human Pregnane X Receptor (PXR) (AID 2283008)
# Sequence of Nuclear receptor subfamily 1 group I member 2 (Homo sapiens) (O75469 whole entry, looked up, the tested form may be a part): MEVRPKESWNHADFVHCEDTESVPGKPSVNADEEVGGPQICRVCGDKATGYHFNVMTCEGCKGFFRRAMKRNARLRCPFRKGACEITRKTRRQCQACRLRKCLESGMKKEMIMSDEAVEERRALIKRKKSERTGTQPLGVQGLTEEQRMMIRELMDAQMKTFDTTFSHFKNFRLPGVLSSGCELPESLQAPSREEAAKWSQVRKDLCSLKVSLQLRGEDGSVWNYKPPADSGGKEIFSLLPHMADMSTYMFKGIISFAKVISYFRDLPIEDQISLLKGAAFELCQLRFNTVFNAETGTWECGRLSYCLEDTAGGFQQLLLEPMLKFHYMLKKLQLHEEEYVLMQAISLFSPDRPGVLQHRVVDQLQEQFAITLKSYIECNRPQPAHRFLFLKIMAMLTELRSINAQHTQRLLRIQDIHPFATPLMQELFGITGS
# Summary of the method: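 HepG2 cells transiently transfected with multiple reporter units, here a PXR-GAL4 chimera driving a GAL4-UAS reporter; 24 h compound exposure. Reporter mRNA measured by RT-PCR, FAM labelling and capillary electrophoresis; gain of signal fitted against DMSO baseline.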
# [4] = biological target: human RAR-related Orphan Receptor beta (RORb), RORB (gene 6096) (UniProt Q92753); test: ATG_RORb_TRANS: Attagene TRANS-FACTORIAL HepG2 Assay for human RAR-related Orphan Receptor beta (RORb) (AID 2283010)
# Sequence of human RAR-related Orphan Receptor beta (RORb), RORB (gene 6096) (Q92753 whole entry, looked up, the tested form may be a part): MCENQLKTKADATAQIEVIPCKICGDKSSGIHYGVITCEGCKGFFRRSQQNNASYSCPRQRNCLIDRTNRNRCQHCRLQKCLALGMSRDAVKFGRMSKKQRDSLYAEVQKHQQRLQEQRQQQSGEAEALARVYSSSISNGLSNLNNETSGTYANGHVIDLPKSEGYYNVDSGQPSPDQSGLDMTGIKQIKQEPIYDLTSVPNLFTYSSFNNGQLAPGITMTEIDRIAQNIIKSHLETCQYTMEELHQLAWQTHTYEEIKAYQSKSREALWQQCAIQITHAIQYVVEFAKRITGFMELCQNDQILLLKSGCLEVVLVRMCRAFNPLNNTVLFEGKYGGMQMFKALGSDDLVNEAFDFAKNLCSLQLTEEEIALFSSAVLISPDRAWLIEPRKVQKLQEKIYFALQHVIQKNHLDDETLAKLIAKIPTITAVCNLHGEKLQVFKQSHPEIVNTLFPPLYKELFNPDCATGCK
# Summary of the method: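 HepG2 cells transiently transfected with GAL4-UAS reporter units expressing chimeric NR-Gal4 protein; reporter mRNA measured 24 h after dosing by RT-PCR, 6-FAM labelling and capillary electrophoresis. Gain-of-signal fitted relative to DMSO baseline.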
# [5] = biological target: human RAR-related Orphan Receptor gamma (RORg), RORC (gene 6097) (UniProt P51449); test: ATG_RORg_TRANS: Attagene TRANS-FACTORIAL HepG2 Assay for human RAR-related Orphan Receptor gamma (RORg) (AID 2283011)
# Sequence of human RAR-related Orphan Receptor gamma (RORg), RORC (gene 6097) (P51449 whole entry, looked up, the tested form may be a part): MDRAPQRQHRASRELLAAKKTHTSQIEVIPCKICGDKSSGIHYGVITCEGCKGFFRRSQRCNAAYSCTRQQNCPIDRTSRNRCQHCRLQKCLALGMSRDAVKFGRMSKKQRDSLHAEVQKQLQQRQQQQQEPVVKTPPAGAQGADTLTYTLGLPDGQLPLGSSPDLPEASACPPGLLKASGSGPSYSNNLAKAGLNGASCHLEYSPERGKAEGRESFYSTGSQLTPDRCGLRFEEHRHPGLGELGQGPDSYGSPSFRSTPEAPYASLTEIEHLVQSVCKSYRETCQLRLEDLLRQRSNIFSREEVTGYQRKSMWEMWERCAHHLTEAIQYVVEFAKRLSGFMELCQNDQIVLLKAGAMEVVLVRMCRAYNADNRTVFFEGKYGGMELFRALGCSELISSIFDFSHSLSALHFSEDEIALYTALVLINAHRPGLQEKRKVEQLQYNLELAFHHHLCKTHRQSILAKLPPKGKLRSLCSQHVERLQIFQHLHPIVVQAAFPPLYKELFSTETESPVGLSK
# Summary of the method: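 Readout: reporter transcript induction (RT-PCR, fluorescent primer extension, capillary electrophoresis) after 24 h compound exposure of transiently transfected HepG2 cells carrying a RORg-Gal4 chimera and GAL4-UAS reporters; DMSO served as baseline, with increasing signal fitted.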
# [6] = biological target: human Retinoid X Receptor beta (RXRb), RXRB (gene 6257) (UniProt P28702); test: ATG_RXRb_TRANS: Attagene TRANS-FACTORIAL HepG2 Assay for human Retinoid X Receptor beta (RXRb) (AID 2283013)
# Sequence of human Retinoid X Receptor beta (RXRb), RXRB (gene 6257) (P28702 whole entry, looked up, the tested form may be a part): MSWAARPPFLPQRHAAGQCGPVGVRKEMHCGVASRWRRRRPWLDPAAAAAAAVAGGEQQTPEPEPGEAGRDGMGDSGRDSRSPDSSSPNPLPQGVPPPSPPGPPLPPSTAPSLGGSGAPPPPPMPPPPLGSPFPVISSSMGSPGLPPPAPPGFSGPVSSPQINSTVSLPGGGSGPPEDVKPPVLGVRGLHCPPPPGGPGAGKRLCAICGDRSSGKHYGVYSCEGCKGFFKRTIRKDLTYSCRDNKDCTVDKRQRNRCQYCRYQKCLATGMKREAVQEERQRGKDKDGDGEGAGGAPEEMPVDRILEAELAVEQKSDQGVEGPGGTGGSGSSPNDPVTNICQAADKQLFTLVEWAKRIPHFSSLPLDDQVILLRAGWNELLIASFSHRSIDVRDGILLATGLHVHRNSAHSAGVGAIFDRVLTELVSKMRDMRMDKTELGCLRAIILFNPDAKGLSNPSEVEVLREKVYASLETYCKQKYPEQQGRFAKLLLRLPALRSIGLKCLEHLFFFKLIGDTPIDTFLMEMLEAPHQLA
# Summary of the method: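 HepG2 cells were transiently transfected with multiplexed GAL4-UAS reporters and a chimeric RXRb-Gal4 construct, then exposed for 24 h. Reporter mRNA was quantified by RT-PCR, FAM labeling, HpaI digestion and capillary electrophoresis; gain of signal was scored against DMSO.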
# [7] = biological target: Retinoic acid receptor RXR-alpha (Homo sapiens) (UniProt P19793); test: ATG_RXRa_TRANS: Attagene TRANS-FACTORIAL HepG2 Assay for human Retinoid X Receptor alpha (RXRa) (AID 2283012)
# Sequence of Retinoic acid receptor RXR-alpha (Homo sapiens) (P19793 whole entry, looked up, the tested form may be a part): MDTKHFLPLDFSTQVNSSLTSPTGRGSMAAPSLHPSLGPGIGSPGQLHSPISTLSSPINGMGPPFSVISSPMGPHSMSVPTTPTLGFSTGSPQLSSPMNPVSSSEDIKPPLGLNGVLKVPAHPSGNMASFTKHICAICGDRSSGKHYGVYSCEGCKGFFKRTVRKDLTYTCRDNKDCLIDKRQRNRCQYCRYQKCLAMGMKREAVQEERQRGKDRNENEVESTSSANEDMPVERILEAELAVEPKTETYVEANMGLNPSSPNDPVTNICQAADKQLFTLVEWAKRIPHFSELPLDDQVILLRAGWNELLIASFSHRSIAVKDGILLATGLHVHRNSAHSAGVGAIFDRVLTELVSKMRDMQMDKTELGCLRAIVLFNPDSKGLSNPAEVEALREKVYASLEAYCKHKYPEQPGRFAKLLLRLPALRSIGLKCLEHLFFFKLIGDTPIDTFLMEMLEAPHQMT
# Summary of the method: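 HepG2 cells transiently transfected with GAL4-UAS reporter units and chimeric RXRa-Gal4 protein, treated 24 h. Reporter mRNA measured by RT-PCR, fluorescent labelling, HpaI digestion and capillary electrophoresis. Induction fitted against DMSO.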
# [8] = biological target: human Thyroid Receptor alpha (THRa1), THRA (gene 7067) (UniProt P10827); test: ATG_THRa1_TRANS: Attagene TRANS-FACTORIAL HepG2 Assay for human Thyroid Receptor alpha (THRa1) (AID 2283014)
# Sequence of human Thyroid Receptor alpha (THRa1), THRA (gene 7067) (P10827 whole entry, looked up, the tested form may be a part): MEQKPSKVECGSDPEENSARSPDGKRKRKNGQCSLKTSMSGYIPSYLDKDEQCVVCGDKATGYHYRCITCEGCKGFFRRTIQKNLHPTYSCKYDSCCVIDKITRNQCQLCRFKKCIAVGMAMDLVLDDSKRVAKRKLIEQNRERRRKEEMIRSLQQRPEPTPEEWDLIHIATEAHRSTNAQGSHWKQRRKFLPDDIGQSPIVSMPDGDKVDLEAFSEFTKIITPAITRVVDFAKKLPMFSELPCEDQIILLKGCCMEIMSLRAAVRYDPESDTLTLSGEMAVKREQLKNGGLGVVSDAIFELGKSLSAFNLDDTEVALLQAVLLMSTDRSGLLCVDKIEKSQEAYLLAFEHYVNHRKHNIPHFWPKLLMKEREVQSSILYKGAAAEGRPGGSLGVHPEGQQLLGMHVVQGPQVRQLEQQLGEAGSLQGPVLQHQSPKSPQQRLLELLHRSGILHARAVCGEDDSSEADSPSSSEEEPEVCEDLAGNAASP
# Summary of the method: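 HepG2 cells transiently transfected with multiplexed GAL4-UAS reporter units for exogenous chimeric THRa1-Gal4; reporter mRNA measured 24 h after dosing by RT-PCR, 6-FAM labelling, HpaI digestion and capillary electrophoresis. Gain-of-signal fitted versus DMSO baseline.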
# [9] = biological target: human Retinoic Acid Receptor gamma (RARg), RARG (gene 5916) (UniProt P13631); test: ATG_RARg_TRANS: Attagene TRANS-FACTORIAL HepG2 Assay for human Retinoic Acid Receptor gamma (RARg) (AID 2283009)
# Sequence of human Retinoic Acid Receptor gamma (RARg), RARG (gene 5916) (P13631 whole entry, looked up, the tested form may be a part): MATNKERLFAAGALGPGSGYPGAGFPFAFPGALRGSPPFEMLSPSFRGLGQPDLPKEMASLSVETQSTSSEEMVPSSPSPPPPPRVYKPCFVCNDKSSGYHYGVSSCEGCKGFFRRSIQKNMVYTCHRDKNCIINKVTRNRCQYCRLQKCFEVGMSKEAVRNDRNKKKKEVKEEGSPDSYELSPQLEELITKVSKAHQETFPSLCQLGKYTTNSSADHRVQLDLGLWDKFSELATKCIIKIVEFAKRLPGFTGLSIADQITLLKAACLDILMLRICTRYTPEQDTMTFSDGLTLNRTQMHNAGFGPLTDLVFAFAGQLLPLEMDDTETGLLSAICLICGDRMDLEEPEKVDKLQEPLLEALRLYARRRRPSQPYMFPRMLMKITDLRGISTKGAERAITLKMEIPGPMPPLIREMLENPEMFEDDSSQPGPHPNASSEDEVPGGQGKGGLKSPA
# Summary of the method: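 HepG2 transiently transfected with GAL4-UAS reporter units and chimeric NR-Gal4 constructs; 24 h compound exposure. Reporter mRNA quantified by RT-PCR, FAM labeling, HpaI digestion and capillary electrophoresis; gain-of-signal versus DMSO.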
structure (smiles),measurement,setting,value
Nc1ncc([N+](=O)[O-])s1,outcome,[1],inactive
same,outcome,[2],inactive
same,outcome,[3],inactive
same,outcome,[4],inactive
same,outcome,[5],inactive
same,outcome,[6],inactive
CCOP(=S)(OCC)SCCS(=O)(=O)CC,outcome,[1],inactive
same,outcome,[2],inactive
same,AC50,[3],7.88 µM (active)
same,outcome,[7],inactive
same,outcome,[8],inactive
O=C(OC1CCCCC1)c1ccccc1C(=O)OC1CCCCC1,AC50,[1],9.38 µM (active)
same,AC50,[2],8.15 µM (active)
same,AC50,[3],0.554 µM (active)
same,AC50,[6],7.44 µM (active)
same,outcome,[8],inactive
CCNc1nc(NC(C)(C)C)nc(SC)n1,outcome,[1],inactive
same,AC50,[2],29.5 µM (active)
same,AC50,[3],2.02 µM (active)
same,outcome,[7],inactive
same,AC50,[6],15.5 µM (active)
same,outcome,[8],inactive
CCOP(=S)(OCC)Oc1nc(Cl)c(Cl)cc1Cl,AC50,[1],20 µM (active)
same,AC50,[2],46.8 µM (active)
same,AC50,[3],5.64 µM (active)
same,outcome,[4],inactive
same,outcome,[7],inactive
same,AC50,[6],30.9 µM (active)
same,outcome,[8],inactive
C=CC(=O)OCCCCCC(C)C,outcome,[1],inactive
same,outcome,[2],inactive
same,outcome,[3],inactive
same,outcome,[5],inactive
same,outcome,[7],inactive
same,outcome,[6],inactive
Oc1ccc(-c2ccccc2)cc1,outcome,[1],inactive
same,outcome,[2],inactive
same,outcome,[3],inactive
same,outcome,[9],inactive
same,outcome,[7],inactive
same,outcome,[6],inactive
same,outcome,[8],inactive
COC[C@H](C)N(C(=O)CCl)c1c(C)csc1C,outcome,[1],inactive
same,outcome,[2],inactive
same,AC50,[3],33.7 µM (active)
same,outcome,[7],inactive
CC(C)(C)c1cc(O)ccc1O,AC50,[1],9.85 µM (active)
same,AC50,[2],52.5 µM (active)
same,AC50,[3],3.34 µM (active)
same,outcome,[5],inactive
same,outcome,[8],inactive
Nc1ccc(-c2ccc(N)c(Cl)c2)cc1Cl,AC50,[1],1.84 µM (active)
same,AC50,[2],11.9 µM (active)
same,AC50,[3],13.2 µM (active)
same,outcome,[4],inactive
same,outcome,[7],inactive
same,AC50,[6],11.2 µM (active)
CC(=O)C(Cl)C(=O)N(C)C (configuration not stated),AC50,[1],20 µM (active)
same,outcome,[2],inactive
same,outcome,[3],inactive
same,outcome,[4],inactive
same,outcome,[5],inactive
same,outcome,[7],inactive
same,outcome,[6],inactive
same,outcome,[8],inactive
COP(=S)(OC)Oc1ccc(S(=O)(=O)N(C)C)cc1,outcome,[1],inactive
same,outcome,[2],inactive
same,outcome,[3],inactive
same,outcome,[7],inactive
same,outcome,[8],inactive
C[C@@H]1C[C@@H]([C@H](O)CC2CC(=O)NC(=O)C2)C(=O)[C@@H](C)C1,AC50,[1],2.9 µM (active)
same,AC50,[2],23.4 µM (active)
same,outcome,[2],inactive
same,outcome,[3],inactive
same,outcome,[4],inactive
same,outcome,[7],inactive
same,outcome,[6],inactive
same,outcome,[8],inactive
ClC1=C(Cl)[C@]2(Cl)[C@H]3[C@H]([C@H]4C=C[C@H]3C4)[C@@]1(Cl)C2(Cl)Cl,AC50,[1],20 µM (active)
same,AC50,[2],64 µM (active)
same,AC50,[3],0.794 µM (active)
same,outcome,[8],inactive
O=C(Nc1ccc2[nH]ccc2c1)c1cc2cc(F)ccc2n1Cc1cccc(F)c1,AC50,[1],3.44 µM (active)
same,outcome,[2],inactive
same,outcome,[3],inactive
same,outcome,[5],inactive
same,outcome,[7],inactive
Oc1cccc2cccnc12,AC50,[1],4.78 µM (active)
same,outcome,[2],inactive
same,outcome,[3],inactive
same,outcome,[4],inactive
same,outcome,[7],inactive
same,outcome,[8],inactive
O=S(=O)(c1ccc(Cl)cc1)c1ccc(Cl)cc1,outcome,[1],inactive
same,AC50,[2],7.7 µM (active)
same,AC50,[3],7 µM (active)
same,outcome,[7],inactive
same,outcome,[8],inactive
O=Cc1cccc(Oc2ccccc2)c1,outcome,[1],inactive
same,outcome,[2],inactive
same,outcome,[3],inactive
same,outcome,[4],inactive
same,outcome,[6],inactive
same,outcome,[8],inactive
CC(C)c1ccc(CO)cc1,outcome,[1],inactive
same,outcome,[2],inactive
same,outcome,[3],inactive
same,outcome,[4],inactive
same,outcome,[6],inactive
same,outcome,[8],inactive
CC12CC1(C)C(=O)N(c1cc(Cl)cc(Cl)c1)C2=O (configuration not stated),outcome,[1],inactive
same,outcome,[2],inactive
same,AC50,[3],2.03 µM (active) and 4.13 µM (active) and 2.07 µM (active)
same,outcome,[3],inactive
same,outcome,[4],inactive
same,outcome,[5],inactive
same,outcome,[7],inactive
same,outcome,[6],inactive
same,outcome,[8],inactive
COP(=S)(OC)Oc1cc(Cl)c(Cl)cc1Cl,AC50,[1],20 µM (active)
same,AC50,[2],54.8 µM (active)
same,outcome,[9],inactive
same,outcome,[7],inactive
same,AC50,[6],68.2 µM (active)
same,outcome,[8],inactive
CCC(=O)C(CC(C)N(C)C)(c1ccccc1)c1ccccc1 (configuration not stated),outcome,[1],inactive
same,outcome,[2],inactive
same,outcome,[3],inactive
same,outcome,[9],inactive
same,outcome,[7],inactive
same,outcome,[6],inactive
same,outcome,[8],inactive
CCOC(=O)/C=C(C)/C=C/C[C@@H](C)CCCC(C)C,AC50,[1],20 µM (active)
same,AC50,[2],1.56 µM (active)
same,AC50,[3],5.32 µM (active)
same,outcome,[7],inactive
same,AC50,[6],26.9 µM (active)
Cn1sc(Cl)cc1=O,AC50,[1],13.7 µM (active)
same,outcome,[2],inactive
same,outcome,[9],inactive
same,outcome,[7],inactive
CN(C)N=O,outcome,[1],inactive
same,outcome,[3],inactive
same,outcome,[9],inactive
same,outcome,[7],inactive
same,outcome,[6],inactive
same,outcome,[8],inactive
NC(=O)O,outcome,[1],inactive
same,outcome,[3],inactive
same,outcome,[4],inactive
same,outcome,[5],inactive
same,outcome,[7],inactive
same,outcome,[6],inactive
same,outcome,[8],inactive
COC(=O)c1sccc1S(=O)(=O)NC(=O)Nc1nc(C)nc(OC)n1,outcome,[1],inactive
same,outcome,[3],inactive
same,outcome,[6],inactive
CC(C)(OO)c1ccccc1,outcome,[1],inactive
same,outcome,[2],inactive
same,outcome,[4],inactive
same,outcome,[6],inactive
COc1ccc(OC)c(C=O)c1,outcome,[2],inactive
same,AC50,[3],6.5 µM (active)
same,outcome,[4],inactive
same,outcome,[5],inactive
same,outcome,[6],inactive
same,outcome,[8],inactive
CCC1(c2ccc(N)cc2)CCC(=O)NC1=O (configuration not stated),outcome,[2],inactive
same,outcome,[3],inactive
same,outcome,[5],inactive
same,outcome,[7],inactive
same,outcome,[8],inactive
COc1cc2c(cc1OC)[C@@]13CCN4CC5=CCO[C@H]6CC(=O)N2[C@H]1[C@H]6[C@H]5C[C@H]43,outcome,[2],inactive
same,outcome,[3],inactive
same,outcome,[5],inactive
same,outcome,[8],inactive
